Screening data as filed in PubChem.
Sampled rows, rich in hits. Any-hit rate of the full collection: about 9.3%.
NPC1 prom act – activators of NPC1 promoter. Huh7 NPC1 promoter luciferase reporter, 24 h. Potency, µM (highest dose often 9.22 µM), without a hit: at the top dose activation, most hits filed as activators. 320,000 compounds, 2.4% hits; further: % of control where 0% means no effect; nearly all actives have a fitted effect of over 60% in size
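Stably transfected Huh7 (NPC1 promoter→luciferase), 1500 cells/well in Opti-MEM + 10% FBS, 2 h settle, then compound 24 h at 37 °C. Luminescence after 10 min with Amplite reagent.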
ELG1 DNA repair – inhibitors of ELG1-dependent DNA repair in HEK293T cells | HEK293T ELG1-luciferase reporter, luminescence, 16 h; DNA damage induced by 5-fluorouridine | Potency, µM (titrated, usually from 46.1 µM), for inactives: top-dose activity change, negative = inhibition, usual class: inhibitors | 330,000 compounds, 2.3% hits; further: on the % scale 0 is the no-effect control and ±100 the full control effect; nearly all actives have a fitted effect of over 55% in size
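DMSO vehicle served as the neutral condition. Each well held 2,000 cells given 5-fluorouridine plus compound; after 16 hr at 37 °C/5% CO2, ONE-Glo was added and luciferase measured 30 min later.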
ELG1 genotoxic – induces genotoxicity in HEK293T cells with luciferase-tagged ELG1; Potency, µM (titrated, usually from 46 µM), inactives show top-dose activity change, positive = activation, usual class: activators; HEK293T ELG1-luciferase reporter, luminescence, 16 h; AID 504466; 330,000 compounds, 1.3% hits; further: % of control where 0% means no effect; nearly all actives have a fitted effect of over 60% in size
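Step 1: seed 2,000 HEK293T ELG1-luciferase cells per well. Step 2: add compound or DMSO, incubate 16 hr at 37 °C. Step 3: ONE-Glo, 30 min at room temperature, read luminescence.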
Rab9 prom act – Rab9 promoter activation | AID 485297 | 320,000 compounds, 2.8% hits | Potency, µM (doses to about 9.22 µM), inactives show top-dose activation, negative = inhibition, hits mostly activators | Huh7 Rab9 promoter-luciferase reporter, luminescence, 24 h; further: % of control where 0% means no effect; nearly all actives have a fitted effect of over 60% in size
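Promoter activation is measured as luciferase luminescence in Huh7 cells stably transfected with a Rab9 promoter–luciferase construct, following 24 h compound exposure at 37 °C and 10 min reagent incubation at ambient temperature.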
FLuc counter – firefly luciferase modulation, counter-screen for miR-21 project; purified FLuc, Km substrates, luminescence inhibition; Potency, µM (titrated, usually from 57.5 µM), for inactives: at the top dose activity change, negative = inhibition, usual class: inhibitors; 360,000 compounds, 6.9% hits; AID 588342;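 further: plate controls were vehicle for no effect and reference inhibitor for full effect; nearly all actives have a fitted effect of over 55% in size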
Target sequence (P08659 whole entry, looked up): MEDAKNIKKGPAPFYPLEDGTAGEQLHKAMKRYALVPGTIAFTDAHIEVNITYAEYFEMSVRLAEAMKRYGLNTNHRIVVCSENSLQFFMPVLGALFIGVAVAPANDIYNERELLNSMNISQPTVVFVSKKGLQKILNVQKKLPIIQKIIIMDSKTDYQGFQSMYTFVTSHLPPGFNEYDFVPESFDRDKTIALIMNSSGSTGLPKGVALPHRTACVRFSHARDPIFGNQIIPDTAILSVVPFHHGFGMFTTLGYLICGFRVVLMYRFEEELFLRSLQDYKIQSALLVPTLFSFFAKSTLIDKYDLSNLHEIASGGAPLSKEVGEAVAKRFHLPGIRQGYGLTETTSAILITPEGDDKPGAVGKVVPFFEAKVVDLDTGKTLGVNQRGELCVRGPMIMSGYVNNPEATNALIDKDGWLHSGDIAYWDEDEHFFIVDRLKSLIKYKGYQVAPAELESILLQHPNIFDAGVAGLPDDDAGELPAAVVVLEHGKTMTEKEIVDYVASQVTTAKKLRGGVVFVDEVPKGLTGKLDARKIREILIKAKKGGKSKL
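Purified P. pyralis luciferase (10nM final) with 10uM D-luciferin and 10uM ATP (Km levels) in 50mM Tris acetate pH 7.5, 10mM Mg acetate, 0.01% Tween-20, 0.05% BSA; qHTS 6-point titration, ~60 µM downward; luminescence read.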
SMN2 splice enh – increases expression of the SMN2 splice variant | HEK293 SMN2-luciferase splicing reporter, luminescence, 30-36 h | Potency, µM (top dose mostly 46.1 µM), without a hit: at the top dose activity change, positive = activation, usual class: activators | 210,000 compounds, 2.8% hits | AID 1458; further: % of control where 0% means no effect; nearly all actives have a fitted effect of over 55% in size
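qHTS luciferase splicing reporter: luminescence rises when SMN2 exon 7 is included in transfected HEK293 cells. Compound exposure lasted 30-36 h at 37C, with 4.5 mM final sodium butyrate as control, followed by a ONE-Glo read.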
The depositor's hits bear a star; [ ] = another dose, or the depositor's remark. The call rests on the fitted dose curve; in most records, active means well fitted curve in the direction sought with a large enough effect; inconclusive means small, poorly fitted or top-dose-only effect, or another doubt; inactive means no such curve, though single readings can be large; an effect the other way counts as inactive or inconclusive. Potency means the concentration at half of the fitted maximal effect.

N#C/C(=C(/O)COC(=O)Cc1c[nH]c2ccccc12)c1nc2ccccc2[nH]1 was read as NPC1 prom act -1%, ELG1 DNA repair 1%, ELG1 genotoxic 0%, Rab9 prom act -7%, FLuc counter 15µM* and SMN2 splice enh -11%.
For COc1ccccc1CC(=O)NCc1csc(-c2cccs2)n1 the results were NPC1 prom act inconclusive, ELG1 DNA repair inconclusive, ELG1 genotoxic 16%, Rab9 prom act inconclusive and FLuc counter 17µM*.
`COc1ccc(CN(C)Cc2nc3scc(-c4ccccc4)c3c(=O)[nH]2)cc1OC` gave NPC1 prom act -2%, ELG1 DNA repair 16µM*, ELG1 genotoxic -7%, Rab9 prom act -2%, FLuc counter 3% and SMN2 splice enh -26%.
For c1ccc2nc(-c3ccc4c(c3)OCO4)ccc2c1 the results were NPC1 prom act 0.56µM*, ELG1 DNA repair inconclusive, ELG1 genotoxic 2.6µM*, Rab9 prom act 0.32µM*, FLuc counter 0.95µM* and SMN2 splice enh 13µM*.
CCOC(=O)c1c(C)sc2c1N(C(C)=O)c1cc(Cl)ccc1S2 was read as NPC1 prom act -1%, ELG1 DNA repair -16%, ELG1 genotoxic -5%, Rab9 prom act 1% and FLuc counter 3%.
`COC(=O)N/N=C(\C)c1cccs1` gave NPC1 prom act -2%, ELG1 DNA repair inconclusive, ELG1 genotoxic 7%, Rab9 prom act -5% and FLuc counter 4%.
O=C(CN(C(=O)CCC(=O)Nc1nccs1)c1ccccc1F)NCc1ccc(F)cc1 was read as NPC1 prom act -1%, ELG1 DNA repair -3%, ELG1 genotoxic -6%, Rab9 prom act -1% and FLuc counter -1%.
O=C(CCCn1c(=S)[nH]c2ccc(Br)cc2c1=O)NCc1ccccn1 was read as NPC1 prom act 3%, ELG1 DNA repair -2%, ELG1 genotoxic -2%[9.26 µM], Rab9 prom act -9% and FLuc counter -1%.
`CCC(C)NC(=O)CSc1ccc(S(=O)(=O)N2CCN(Cc3ccccc3)CC2)cn1` (stereo unspecified) gave NPC1 prom act -2%, ELG1 DNA repair inconclusive, ELG1 genotoxic -1%, Rab9 prom act -7% and FLuc counter 11%.
Screening Cc1ccc(NC(=O)CSc2n[nH]c(-c3ccncc3)n2)cc1 returned NPC1 prom act 0%, ELG1 DNA repair -2%, ELG1 genotoxic -3%, Rab9 prom act 0%, FLuc counter inconclusive and SMN2 splice enh 7%.
Cc1ccc2oc(Nc3nc(C)c(C)c(C)n3)nc2c1 was read as NPC1 prom act 1.6µM*, ELG1 DNA repair inconclusive, ELG1 genotoxic inconclusive, Rab9 prom act 2.5µM* and FLuc counter 11µM*.
Screening O=C(NCc1ccco1)c1cc2ccc(O)cc2oc1=O returned NPC1 prom act inconclusive, ELG1 DNA repair inconclusive, ELG1 genotoxic inconclusive, Rab9 prom act inconclusive, FLuc counter 11µM* and SMN2 splice enh 8%.
Screening COC(=O)c1cc(S(=O)(=O)N2CCN(c3ccc(F)cc3)CC2)c[nH]1 returned NPC1 prom act 0%, ELG1 DNA repair -4%, ELG1 genotoxic -2%, Rab9 prom act -3% and FLuc counter -2%.
Screening C=CCn1c(SCc2ccc(C(=O)Nc3nccs3)cc2)nnc1-c1ccc(C)c(Cl)c1 returned NPC1 prom act 1%, ELG1 DNA repair inconclusive, ELG1 genotoxic -14%, Rab9 prom act -1%, FLuc counter 11µM* and SMN2 splice enh -97%.
`O=C(COC(=O)c1ccc(F)c(S(=O)(=O)N2CCOCC2)c1)c1ccccc1` gave ELG1 DNA repair 25% and ELG1 genotoxic 5%.
Screening CCN(CC)S(=O)(=O)c1ccc(N(C)C)c(NC(=O)CSCc2c(C)noc2C)c1 returned NPC1 prom act 0%, ELG1 DNA repair 21µM*, ELG1 genotoxic -4%, Rab9 prom act 2% and FLuc counter -5%.
`COc1ccc(NC(=O)c2ccc(-c3ccc([N+](=O)[O-])cc3)o2)cc1` gave NPC1 prom act 1%, ELG1 DNA repair 10%, ELG1 genotoxic -3%, Rab9 prom act -6%, FLuc counter 0% and SMN2 splice enh -29%.
For O=C(Nc1cccc(O)c1)c1ccc(Br)cc1 the results were NPC1 prom act inconclusive, ELG1 DNA repair inconclusive, ELG1 genotoxic 5.8µM*, Rab9 prom act inconclusive, FLuc counter 12µM* and SMN2 splice enh 4%.
Screening COCCN1C(=O)N[C@@H](c2cccc(C(F)(F)F)c2)C(C(=O)OC)=C1C returned SMN2 splice enh -10%[9.22 µM].
`O=C(N/N=C/c1coc2ccc(Cl)cc2c1=O)c1ccncc1` gave NPC1 prom act 1%, ELG1 DNA repair 16µM*, ELG1 genotoxic -23%, Rab9 prom act 4% and FLuc counter 1%.
Screening Cn1cccc1/C=N/n1cnnc1 returned NPC1 prom act 0%, ELG1 DNA repair -3%, ELG1 genotoxic -1%, Rab9 prom act -4%, FLuc counter 0% and SMN2 splice enh 22µM*.
For O=C(N/N=C/c1cccc([N+](=O)[O-])c1)c1cc2c(ccc3ccccc32)o1 the results were NPC1 prom act inconclusive, ELG1 DNA repair inconclusive, ELG1 genotoxic 14%, Rab9 prom act -5%, FLuc counter -4% and SMN2 splice enh -5%.
For CCOC(=O)c1sc(Nc2nc3c(F)cccc3s2)cc1C the results were NPC1 prom act 11%, ELG1 DNA repair inconclusive, ELG1 genotoxic inconclusive, Rab9 prom act inconclusive, FLuc counter -11% and SMN2 splice enh inconclusive.
Screening O=C(COc1ccc2ccccc2c1)NNC(=O)c1ccccc1 returned NPC1 prom act 0%, ELG1 DNA repair -1%, ELG1 genotoxic -3%, Rab9 prom act -3% and FLuc counter -1%.
`CC1CCCCN1Cc1cnc(Cl)s1` (stereo unspecified) gave NPC1 prom act 0%, ELG1 DNA repair 3%, ELG1 genotoxic -1%, Rab9 prom act 2%, FLuc counter 0% and SMN2 splice enh 6%.
For CN(Cc1cccs1)S(=O)(=O)c1ccc(Cl)cc1F the results were NPC1 prom act -5%, ELG1 DNA repair 29%, ELG1 genotoxic -4%, Rab9 prom act 0% and FLuc counter 2%.
